Laboratory results as given in the supplement of paper PMC5662767.
Counter-ions that a name gives are not always drawn.

System: Drosophila S2 cl14 SmoIP sensor cells
Experiment: normalized SmoIP GFP fluorescence (untreated unstimulated = 0%, untreated Hh-stimulated = 100%); higher = more Smo activation sensor fluorescence
Settings: stimulation: Hh conditioned medium (+Hh); compound concentration: 2 uM; 24 h
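Note: flow cytometry read-out as median GFP intensity of gated cells, compounds added 30 min before Hh-conditioned or mock medium, mock-treated cells serving as unstimulated baseline.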

Row | SMILES | normalized SmoIP GFP fluorescence [%]
1 | Cc1ccc(NC(=O)C2(c3ccc4c(c3)OC(F)(F)O4)CC2)nc1-c1cccc(C(=O)O)c1 | 80
2 | CCc1cc2c(cc1CC)CC(NC[C@H](O)c1ccc(O)c3[nH]c(=O)ccc13)C2 [indacaterol-maleate] | 107
3 | COc1ccc2[nH]c([S+]([O-])Cc3ncc(C)c(OC)c3C)nc2c1 (configuration not stated) [Omeprazole] | 97
4 | CNCCC(Oc1ccc(C(F)(F)F)cc1)c1ccccc1 (configuration not stated) [Fluoxetine-hydrochloride] | 111
5 | Fc1ccc([C@@H]2CCNC[C@H]2COc2ccc3c(c2)OCO3)cc1 [paroxetine-hcl] | 103
6 | O=C1NCCc2[nH]c(-c3ccncc3)cc21 | 164
7 | O=C(CSc1nc2c(c(=O)n1-c1ccccc1)SCC2)Nc1ccc(-c2ccccc2)cn1 | 110

Same assay, conditions: stimulation: mock conditioned medium (-Hh); compound concentration: 2 uM; 24 h

Row | SMILES | normalized SmoIP GFP fluorescence [%]
8 | Nc1ncn([C@H]2C[C@H](O)[C@@H](CO)O2)c(=O)n1 [Decitabine] | 25.6
9 | CCOc1ccn(-c2ccc(F)cc2)c(=O)c1C(=O)Nc1ccc(Oc2ccnc(N)c2Cl)c(F)c1 | -5.22
10 | CCOC(=O)[C@H]1O[C@@H]1C(=O)N[C@@H](CC(C)C)C(=O)NCCC(C)C [Aloxistatin] | 3.51
11 | CS(=O)(=O)c1ccc(C(=O)Nc2ccc(Cl)c(-c3ccccn3)c2)c(Cl)c1 | 36.8
12 | COc1ccc(S(=O)(=O)N(C(C)=O)c2ccccc2/C=C/c2cc[n+]([O-])cc2)cc1 | 1.03
13 | C[C@H](NCc1ccc(OCc2cccc(F)c2)cc1)C(N)=O [Safinamide-mesilate] | 4.04
14 | CCc1cc2c(cc1CC)CC(NC[C@H](O)c1ccc(O)c3[nH]c(=O)ccc13)C2 [indacaterol-maleate] | -2.82
15 | COc1ccccc1N1CCN(CC(O)COc2cccc3ccccc23)CC1 (configuration not stated) [Naftopidil-Dihydrochloride] | -1.88
16 | CN(C)C(=O)c1ccc(S(=O)(=O)c2ccc(NC(=O)[C@@](C)(O)C(F)(F)F)c(Cl)c2)cc1 | -2.1
17 | NC(=O)c1cn(Cc2c(F)cccc2F)nn1 [Rufinamide] | 1.89
18 | COc1ccc2cc(-c3nc(-c4ccc([S+](C)[O-])cc4)[nH]c3-c3ccncc3)ccc2c1 (configuration not stated) [Tie2-kinase-inhibitor] | 21.9
19 | CC1=C(C(=O)Nc2cc3cn[nH]c3cc2F)C(c2ccc(C(F)(F)F)cc2)CC(=O)N1 (configuration not stated) | -1.88
20 | N#C/C(=C\c1ccc(O)c(O)c1)C(=O)NCc1ccccc1 | 9.54
21 | NC(=S)N/N=C/c1ncccc1N [triapine] | -3.71
22 | Nc1ccc(C(=O)Nc2cccc(-c3nc(N4CCOCC4)c4oc5ncccc5c4n3)c2)cn1 | 5.45
23 | COc1cc2c(Nc3ccc(NC(=O)c4ccccc4)cc3)ncnc2cc1OCCCN1CCOCC1 | 6.52
24 | NC(=O)Nc1cc(-c2cccc(F)c2)sc1C(=O)N[C@H]1CCCNC1 | 45
25 | CNCCC(Oc1ccc(C(F)(F)F)cc1)c1ccccc1 (configuration not stated) [Fluoxetine-hydrochloride] | 1.89
26 | COc1nc(C)cnc1NS(=O)(=O)c1cccnc1-c1ccc(-c2nnco2)cc1 [Zibotentan(ZD4054)] | -1.13
27 | Clc1ccc(C2(c3ccc(-c4cn[nH]c4)cc3)CCNCC2)cc1 | 17.1
28 | C[C@]12CC[C@@H]3c4ccc(O)cc4CC[C@H]3[C@@H]1CCC2=O [Estrone] | 5.12
29 | CCNC(=O)c1noc(-c2cc(C(C)C)c(O)cc2O)c1-c1ccc(CN2CCOCC2)cc1 | 32.9
30 | Fc1ccc([C@@H]2CCNC[C@H]2COc2ccc3c(c2)OCO3)cc1 [paroxetine-hcl] | 0.588
31 | COCCCC/C(=N\OCCN)c1ccc(C(F)(F)F)cc1 [Fluvoxamine-maleate] | 11
32 | C[C@]12C=CC(=O)N[C@@H]1CC[C@@H]1[C@@H]2CC[C@]2(C)[C@@H](C(=O)Nc3cc(C(F)(F)F)ccc3C(F)(F)F)CC[C@@H]12 [Dutasteride] | 4.26
33 | O=C(c1cc(Cc2n[nH]c(=O)c3ccccc23)ccc1F)N1CCN(C(=O)C2CC2)CC1 [AZD2281(Olaparib)] | 1.35
34 | Cc1nc(C(=O)NCC(=O)O)c(O)c2ccc(Oc3ccccc3)cc12 | 11
35 | CCOC(=O)Nc1cc(-c2ccc(C)c(NS(C)(=O)=O)c2)nn2c(C)nnc12 [bromosporine] | 49.9
36 | C#CCC(Cc1cnc2nc(N)nc(N)c2n1)c1ccc(C(=O)N[C@@H](CCC(=O)O)C(=O)O)cc1 (some centres not stated) [Pralatrexate(Folotyn)] | 13.3
37 | C[C@]12CC[C@@H]3c4ccc(O)cc4C[C@@H](CCCCCCCCC[S+]([O-])CCCC(F)(F)C(F)(F)F)[C@H]3[C@@H]1CC[C@@H]2O (some centres not stated) [Fulvestrant] | 12.4
